CYP2C9 act: CYP2C9 (human) activation; P11712; recombinant CYP2C9, luciferin-H conversion, luminescence; hits give high values; factor 1 = untreated enzyme, 0 = blocked; activation factor at 5 µM; 96,000 tested, 1.4% active;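 active = activation factor of 2 or more for CYP2C9 at a 5 µM dose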;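 also: 0 = sulfaphenazole-blocked wells and 1 = vehicle-only wells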
Target sequence (P11712 whole entry, looked up): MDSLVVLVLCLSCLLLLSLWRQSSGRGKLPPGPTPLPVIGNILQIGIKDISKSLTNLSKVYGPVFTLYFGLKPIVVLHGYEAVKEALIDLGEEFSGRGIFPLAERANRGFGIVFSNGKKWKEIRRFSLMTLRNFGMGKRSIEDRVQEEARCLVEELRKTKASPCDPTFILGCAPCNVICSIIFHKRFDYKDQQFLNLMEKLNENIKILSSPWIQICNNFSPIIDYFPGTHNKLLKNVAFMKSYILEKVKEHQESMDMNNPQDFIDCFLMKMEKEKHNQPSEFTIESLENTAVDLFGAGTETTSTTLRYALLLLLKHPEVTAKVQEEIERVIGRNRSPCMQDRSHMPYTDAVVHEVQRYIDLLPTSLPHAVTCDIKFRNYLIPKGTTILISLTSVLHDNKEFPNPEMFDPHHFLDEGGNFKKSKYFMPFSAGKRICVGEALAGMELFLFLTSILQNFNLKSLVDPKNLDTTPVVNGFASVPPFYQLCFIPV
CYP2C19 act: cytochrome P450 2C19 (human) activation | P33261 | recombinant CYP2C19, luciferin-H EGE luminescence; hits give high values; 0 = fully inhibited enzyme, 1 = untreated enzyme | 96,000 tested, under 10 active | activation factor at 5 µM | AID 1025;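 active = activation factor of at least 2 at 5 µM in the primary screen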;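 also: 0 = wells with 2.5 mM tranylcypromine and 1 = vehicle-only wells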
Cav3 T inh: human Cav3.2 channel inhibition, primary screen. O95180. Cav3.2-expressing cells, Fluo-4 calcium fluorescence FDSS; hits give low values. B-score at 10 µM. 100,000 tested, 4% active. AID 449739;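 active = single-dose well whose peak fluorescence ratio is a statistical outlier from its plate by either plate-standardised score or position-corrected B-score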
CYP2C19 inhib: human CYP2C19 inhibition; AID 778; 96,000 tested, 21% active; inhibition, % at 5 µM; P33261; CYP2C19 Supersomes, luciferin-H EGE luminescence, 30 min;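 active = CYP2C19 inhibition above a set limit at 5 µM in the primary screen, cut at about 50% in these data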;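 also: plate controls were negative control wells for no effect and 2.5 mM tranylcypromine positive control for full effect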
CYP2C9 inhib: human CYP2C9 inhibition; P11712; CYP2C9 Supersomes, luciferin-H conversion, luminescence; inhibition, % at 5 µM; 96,000 tested, 20% active; AID 777;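 active = blocking of liver enzyme CYP2C9 beyond about 50% at 5 µM, limit read from the data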
Numbers without * were called inactive; · = no result given. This is a sample that favours compounds with a hit; in the whole collection about 27% have one here.

SMILES	CYP2C9 act	CYP2C19 act	Cav3 T inh	CYP2C19 inhib	CYP2C9 inhib
COc1ccccc1CNC(=O)CSc1nc2nc(C)cc(C)n2n1	1.3	1.1	0.56	-7	-32
CCCCCCc1cc2cc(-c3nnc(-c4ccccc4O)o3)c(=O)oc2cc1O	0.1	0.9	-3.5*	14	90*
CC1(C)CC(=O)C2=C(C1)OC(N)=C(C#N)C21C(=O)N2CCCc3cccc1c32 (stereo not given)	0.8	1	0.05	-1	17
COc1ccc(/C=C/C(=O)Nc2c(C)nn(C)c2C)cc1COc1ccc(Cl)cc1Br	·	·	0.26	·	·
COCC(=O)N(C)c1nnc(-c2cnc(C)cn2)s1	0.9	1	-0.37	1	7
Cc1noc(C)c1S(=O)(=O)Nc1ccc(O)c2c(=O)cc(-c3ccccc3Cl)oc12	·	·	-3.9	·	·
COC(=O)c1ccccc1NC(=O)C(C)NS(=O)(=O)c1ccc(OC)cc1 (stereo not given)	0.9	0.4	0.87	57*	13
O=S(=O)(/N=C(/Sc1ccccc1)c1ccccc1)c1ccccc1	0	0	·	96*	96*
CS(=O)(=O)c1nc(-c2ccc(Br)cc2)cc(-c2ccccc2)c1C#N	0.3	0.4	1.1	57*	73*
COC(=O)c1ccccc1NC(=S)NC(NC(=O)COc1ccccc1)C(Cl)(Cl)Cl (stereo not given)	0.9	1	·	0	10
O=C(CSc1nnc(CNc2ccc(F)cc2)n1CC1CCCO1)Nc1ccccc1 (stereo not given)	·	·	-1.9	·	·
Nc1cc(-c2ccc(Cl)cc2)nn1S(=O)(=O)c1ccccc1	0.2	0.4	-1.2	64*	83*
CCOc1nc(-c2ccccc2Cl)ccc1C#N	0.8	0.8	-2.8	19	23
COc1ccccc1N1CCN(C(c2ccc(F)cc2)c2nnnn2C(C)C)CC1 (stereo not given)	0.5	0.5	·	52*	46
CNS(=O)(=O)c1cc(OCC(N)=O)c(C)cc1Cl	2.4*	1.2	0.59	-17	-140
CC(=O)Nc1ccc(C(=O)n2nc(C)cc2C)cc1	1.1	1	0.52	4	-8
Cc1cc(Cl)ccc1NC(=S)Nc1cccnc1	0.8	0.5	0.76	54*	16
O=C(O)C1CC=CCC1C(=O)NCCc1csc(-c2ccccc2)n1 (stereo not given)	·	·	0.4	·	·
CCC(C)n1cnc2c(c1=O)c1nc3ccccc3nc1n2Cc1ccc2c(c1)OCO2 (stereo not given)	0	0.2	-0.94	81*	99*
CCSCCOC(=O)C1=C(C)NC2=C(C(=O)CCC2)C1c1coc2ccccc2c1=O (stereo not given)	0.5	0.8	-2.8	17	52*
COc1ccc2c(=O)c(-c3ccccc3)c(C)oc2c1	0.9	0.8	·	19	12
CC(C)(C)c1cc(C(=O)NCc2ccccc2)ccn1	·	·	1.1	·	·
CCOc1cc(CNc2ccccc2)cc(Br)c1OCC(=O)NC(C)(C)C	0.5	0.5	-5.1*	50	46
O=C(Nc1cc(C(F)(F)F)ccc1N1CCOCC1)c1ccccc1F	1.1	0.9	·	8	-7
Cc1cc(C)c2cc(C#N)c(N3CCCC3)nc2c1	1	0.8	-0.027	18	1
SMILES	CYP2C9 act	CYP2C19 act	Cav3 T inh	CYP2C19 inhib	CYP2C9 inhib
CC1=C(C(=O)OC2CCCCC2)C(c2ccco2)n2ncnc2N1 (stereo not given)	0.5	0.3	0.075	73*	52*
Cn1c(C(=O)NCCCN2CCN(c3ccccc3F)CC2)cc2c(=O)n(C)c3ccccc3c21	0.5	0.3	0.34	66*	50*
O=c1c(CN2CCN(Cc3ccccc3)CC2)coc2ccc(Cl)cc12	2.8*	0.6	1.1	44	-182
Cc1ccc(C)c(N2CCN(CCCNC(=O)Cn3cc4c(n3)CCCCC4)CC2)c1	1	0.7	·	28	0
CCOC(=O)C1CCN(CC(O)COc2ccc(C(C)(C)C)cc2)CC1 (stereo not given)	0.6	0.4	-1.1	56*	40
C=C(C)Cn1c(C2CC(=O)N(Cc3ccccc3)C2)nc2ccccc21 (stereo not given)	0.3	0.4	-0.081	55*	71*
O=C(CSc1nc2ccccc2o1)Nc1ccc(N2CCOCC2)c(Cl)c1	0.1	0.3	-3.8*	73*	89*
CCCn1c(=O)c(Cc2ccccc2)c(O)c2ccccc21	0.6	0.6	·	45	38
Cc1ccccc1OCCCn1c(=O)sc2ccccc21	0.5	0.7	-1.3	33	55*
CC(=O)Nc1ccc(S(=O)(=O)NCc2ccc(C)cc2)cc1	1	0.4	-0.0057	60*	-5
CN(C)c1ccc(NC(=O)Oc2ccccc2)cc1	0.9	0.1	-1.2	91*	6
NC(=O)CC1NC(=O)c2ccccc21 (stereo not given)	1	1.1	1.1	-5	0
